Reference: PubChem BioAssay
Inconclusive results are not listed. Activity calls are given as the source filed them. Unless noted, the rule behind the calls is not given here.

Assays:
[1] = yeast TOR pathway RPL19A-GFP modulators, primary screen, cell-based, S. cerevisiae, multiplex flow cytometry (AID 1862; in the data active = percent of DMSO control GFP below about 86%;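 note: lower values mimic rapamycin by blocking the RPL19A rise seen in DMSO cells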); conditions: S. cerevisiae RPL19A-GFP strain, flow cytometry fluorescence, 3 h; at 10 µM; stronger effect = lower value
[2] = modulators of MEP2-GFP levels in yeast, primary screen, S. cerevisiae, multiplex flow cytometry (AID 1867;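 active = GFP response, as percent of the DMSO control, above the screen-wide mean plus 3 SD, about 139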;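 note: median GFP channel fluorescence of barcode-gated MEP2-GFP cells measured by flow cytometry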); conditions: S. cerevisiae MEP2-GFP strain, 3 h, at 10 µM, stronger effect = higher value
[3] = modulators of CIT2-GFP expression in yeast, primary screen, S. cerevisiae, GFP fusion, multiplex flow cytometry (AID 1870;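 active = percent response above a set limit, the screen-wide mean plus 3 SD, cut at about 130% in these data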;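 note: barcoded CIT2-GFP strain pooled with four other GFP strains with rapamycin as positive control; median GFP fluorescence per well over plate mean of DMSO wells so 100% = DMSO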); conditions: 3 h, at 10 µM, stronger effect = higher value
[4] = modulators of LAP4-GFP expression in yeast, primary screen, S. cerevisiae, multiplex flow cytometry (AID 1873;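 active = GFP signal, as percent of the solvent control, above the screen mean plus 3 SD, about 149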); conditions: 3 h, at 10 µM, stronger effect = higher value
[5] = inhibitors of CD8+ T cell-vesicle binding, pilot screen, LFA-1/ICAM-1 modulator project, MLPCN validation set, flow cytometry (AID 2523;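 active = response below a set limit, under 55% cells CD8-positive and vesicle-bound, and CD8 cells' 90th-percentile brightness under 279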;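 for vesicle binding response: mean PE anti-B7-1 fluorescence of CD8+ cells relative to row control; 100% = QL9-loaded vesicles with DMSO vehicle in the same plate row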); conditions: 2C mouse CD8+ T cells, at 7 µM, stronger effect = lower value; double positive events: measured here: CD8+/vesicle+ event percentage
[6] = molecular target: Integrin beta-1 (Homo sapiens) + Integrin alpha-4 (Homo sapiens) (UniProt P13612+P05556); assay: inhibition of HUTS-21 binding to VLA-4, pilot screen, VLA-4 allosteric modulator project, U937 cells, HUTS-21 mAb, flow cytometry, validation set (AID 2674;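 active = inhibition above 50%, about 3 SD of the validation set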;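 note: antibody binding induced by the VLA-4 ligand LDV present at three times its Kd; 0% = LDV ligand with antibody and no compound and 100% = antibody without LDV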); conditions: HUTS-21 LIBS mAb binding, at 6.7 µM, stronger effect = higher value
[7] = molecular target: Beta-adrenergic receptor kinase 1 (Homo sapiens) (UniProt P25098); assay: GRK2 binders displacing RNA aptamer, biochemical, validation, human GRK2, bead flow cytometry (AID 488806;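 active = aptamer binding inhibition above 30%, about 3 SD of noise from non-fluorescent compounds; inactive = inhibition at or below 30%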); conditions: bead-bound GRK2, FAM-aptamer displacement, at 10 µM, stronger effect = higher value
[8] = molecular target: AP-2 complex subunit beta (Homo sapiens) (UniProt P63010); assay: inhibitors of arrestin peptide binding to AP2, pilot screen, biochemical, validation set, GST-AP2 beads, flow cytometry (AID 504541;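 active = inhibition above 54%, about 3 SD of non-fluorescent compounds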;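 note: AP2 carries R879A mutation and is captured from E. coli lysate; bead-bound FITC arrestin peptide fluorescence measuring arrestin peptide binding to AP2; 0% = DMSO wells and 100% = excess unlabeled arrestin peptide control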); conditions: FITC arrestin peptide, at 10 µM, stronger effect = higher value
[9] = yeast V-ATPase proton transport modulators, S. cerevisiae, pHLuorin, HTS validation (AID 504600; in the data active = response above about 15%;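 note: plate controls were DMSO for no effect and reference compound for full effect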); conditions: S. cerevisiae pHLuorin cytosolic pH, at 10 µM, stronger effect = higher value
[10] = tested on: anti-desmoglein-3 scFv antibody binding to human DSG3; assay: inhibitors of anti-DSG3 scFv binding to DSG3, pilot screen, biochemical, validation compound set, bead-based, flow cytometry (AID 588368;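 active = binding below the plate cutoff, the plate median minus 3 SD, with a reading above zero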;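 note: signal is the median channel fluorescence of bead-bound GFP antibody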); conditions: Protein G beads, DSG3-Fc, scFv-GFP binding, at 10 µM, stronger effect = lower value
[11] = tested on: Botulinum neurotoxin type F light chain protease (Clostridium botulinum); assay: Botulinum neurotoxin type F light chain protease inhibition, multiplex microsphere flow cytometry, validation set (AID 588459); conditions: multiplex microsphere protease substrate cleavage assay, at 10 µM, stronger effect = higher value
[12] = molecular target: Botulinum neurotoxin type A (Clostridium botulinum) (UniProt P0DPI0); assay: BoNT/A light chain protease inhibitors, biochemical, multiplex microsphere flow cytometry, validation set (AID 588460); conditions: at 10 µM, stronger effect = higher value
[13] = molecular target: Lethal factor (Bacillus anthracis) (UniProt P15917); assay: Lethal factor protease inhibitors, Bacillus anthracis, multiplex microsphere cleavage assay, validation set (AID 588461); conditions: flow cytometry, at 10 µM, stronger effect = higher value
[14] = inhibitors of fungal efflux pumps CDR1, CDR2, MDR1, pilot screen, validation compound set, multiplex, phenotypic (AID 588506;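 active = efflux inhibition above 0.42, the validation set average plus 4 SD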;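 note: Nile Red retained in cells so higher fluorescence means more efflux inhibition; 0 = negative control wells and 1 = enniatin B 25 µM full block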); conditions: S. cerevisiae pump-expressing triplex, Nile Red efflux flow cytometry; at 10 µM; stronger effect = higher value
[15] = molecular target: ATP-binding cassette sub-family B member 6 (Homo sapiens) (UniProt Q9NP58); assay: ABCB6 transporter inhibitors, pilot screen, K562-ABCB6 cells, flow cytometry, validation set (AID 588550;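 active = inhibition above the screen-wide mean plus 3 SD, about 51%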;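 note: 0% = DMSO wells and 100% = benzethonium chloride 70 µM positive control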); conditions: K562-ABCB6 porphyrin accumulation, 1 h, at 10 µM, stronger effect = higher value
[16] = promoters of myeloid differentiation in arrested cells, primary screen, cell-based, GFP/MAC1 double positive, flow cytometry, validation set (AID 588685;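 active = differentiation response of at least 50%, scaled between solvent and reference control, from cells with both markers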;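 note: compound exposure lasts four days before antibody staining and flow analysis; 0% = DMSO wells and 100% = 5 µM fulvestrant positive control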); conditions: ER-HoxA9 marrow cells, stronger effect = higher value

Sequence of ATP-binding cassette sub-family B member 6 (Homo sapiens) (Q9NP58 whole entry, looked up): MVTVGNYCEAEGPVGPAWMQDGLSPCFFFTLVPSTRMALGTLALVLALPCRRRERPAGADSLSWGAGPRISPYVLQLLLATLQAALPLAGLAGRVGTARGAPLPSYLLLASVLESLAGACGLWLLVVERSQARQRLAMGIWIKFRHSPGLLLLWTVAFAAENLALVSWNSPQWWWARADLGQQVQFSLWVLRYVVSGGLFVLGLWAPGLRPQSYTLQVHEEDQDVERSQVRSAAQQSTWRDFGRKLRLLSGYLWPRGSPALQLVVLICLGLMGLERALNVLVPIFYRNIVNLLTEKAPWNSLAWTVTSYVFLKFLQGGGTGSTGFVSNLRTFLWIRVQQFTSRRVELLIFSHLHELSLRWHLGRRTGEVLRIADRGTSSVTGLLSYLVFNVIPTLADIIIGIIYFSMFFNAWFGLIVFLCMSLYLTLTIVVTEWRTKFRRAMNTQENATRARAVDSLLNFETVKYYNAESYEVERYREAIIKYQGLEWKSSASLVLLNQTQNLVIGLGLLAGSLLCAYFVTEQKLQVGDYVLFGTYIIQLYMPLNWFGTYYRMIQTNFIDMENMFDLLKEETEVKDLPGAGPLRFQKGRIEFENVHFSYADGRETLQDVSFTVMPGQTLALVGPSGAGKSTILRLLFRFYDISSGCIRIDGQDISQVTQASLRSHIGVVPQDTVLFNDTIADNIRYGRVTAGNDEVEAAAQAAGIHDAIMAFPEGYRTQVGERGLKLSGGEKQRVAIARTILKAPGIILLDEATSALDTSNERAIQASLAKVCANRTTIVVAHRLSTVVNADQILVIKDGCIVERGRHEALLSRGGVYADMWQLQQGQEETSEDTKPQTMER
Sequence of AP-2 complex subunit beta (Homo sapiens) (P63010 whole entry, looked up, one chain of several): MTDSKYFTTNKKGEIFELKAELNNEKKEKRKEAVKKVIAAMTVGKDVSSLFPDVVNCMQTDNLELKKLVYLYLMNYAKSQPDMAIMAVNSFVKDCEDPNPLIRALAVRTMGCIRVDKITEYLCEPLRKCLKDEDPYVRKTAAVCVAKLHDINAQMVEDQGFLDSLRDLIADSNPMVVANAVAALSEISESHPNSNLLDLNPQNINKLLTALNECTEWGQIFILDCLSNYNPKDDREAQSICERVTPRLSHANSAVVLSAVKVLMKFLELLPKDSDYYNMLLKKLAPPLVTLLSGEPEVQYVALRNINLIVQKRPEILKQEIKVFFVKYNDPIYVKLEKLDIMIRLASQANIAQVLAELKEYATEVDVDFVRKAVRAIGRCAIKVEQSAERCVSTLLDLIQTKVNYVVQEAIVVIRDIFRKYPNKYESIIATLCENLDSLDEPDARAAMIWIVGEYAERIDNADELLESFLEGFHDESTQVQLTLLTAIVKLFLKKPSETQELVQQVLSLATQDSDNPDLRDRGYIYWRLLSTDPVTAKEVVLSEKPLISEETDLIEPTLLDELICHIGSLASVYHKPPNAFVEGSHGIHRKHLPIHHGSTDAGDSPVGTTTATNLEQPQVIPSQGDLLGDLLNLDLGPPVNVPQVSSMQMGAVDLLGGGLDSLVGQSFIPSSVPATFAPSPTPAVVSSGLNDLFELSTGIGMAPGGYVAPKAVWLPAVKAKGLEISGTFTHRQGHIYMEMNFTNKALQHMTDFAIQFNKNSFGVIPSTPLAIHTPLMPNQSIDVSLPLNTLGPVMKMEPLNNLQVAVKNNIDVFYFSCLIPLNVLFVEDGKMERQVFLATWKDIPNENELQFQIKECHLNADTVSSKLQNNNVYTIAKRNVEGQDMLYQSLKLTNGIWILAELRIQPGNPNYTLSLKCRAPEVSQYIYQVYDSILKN
Sequence of Integrin beta-1 (Homo sapiens) + Integrin alpha-4 (Homo sapiens) (P05556 whole entry, looked up): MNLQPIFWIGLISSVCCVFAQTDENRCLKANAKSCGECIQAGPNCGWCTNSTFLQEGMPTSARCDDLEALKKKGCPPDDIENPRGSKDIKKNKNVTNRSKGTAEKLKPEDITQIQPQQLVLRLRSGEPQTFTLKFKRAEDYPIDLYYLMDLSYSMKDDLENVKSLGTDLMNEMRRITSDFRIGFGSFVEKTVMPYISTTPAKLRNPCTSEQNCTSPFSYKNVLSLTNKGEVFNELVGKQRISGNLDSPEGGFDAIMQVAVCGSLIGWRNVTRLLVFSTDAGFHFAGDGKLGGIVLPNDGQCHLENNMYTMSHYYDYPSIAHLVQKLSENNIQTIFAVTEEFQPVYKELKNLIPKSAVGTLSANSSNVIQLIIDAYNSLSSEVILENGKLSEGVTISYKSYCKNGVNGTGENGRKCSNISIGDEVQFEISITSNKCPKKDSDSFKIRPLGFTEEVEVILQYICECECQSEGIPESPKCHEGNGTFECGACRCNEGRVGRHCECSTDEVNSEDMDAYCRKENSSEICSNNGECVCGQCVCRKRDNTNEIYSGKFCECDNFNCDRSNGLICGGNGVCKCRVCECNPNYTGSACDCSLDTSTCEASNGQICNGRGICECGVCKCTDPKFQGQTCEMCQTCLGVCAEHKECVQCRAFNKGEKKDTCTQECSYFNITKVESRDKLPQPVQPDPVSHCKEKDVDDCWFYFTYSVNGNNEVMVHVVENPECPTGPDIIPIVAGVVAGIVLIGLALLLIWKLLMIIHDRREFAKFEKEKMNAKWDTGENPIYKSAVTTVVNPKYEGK
Sequence of Integrin beta-1 (Homo sapiens) + Integrin alpha-4 (Homo sapiens) (P13612 whole entry, looked up): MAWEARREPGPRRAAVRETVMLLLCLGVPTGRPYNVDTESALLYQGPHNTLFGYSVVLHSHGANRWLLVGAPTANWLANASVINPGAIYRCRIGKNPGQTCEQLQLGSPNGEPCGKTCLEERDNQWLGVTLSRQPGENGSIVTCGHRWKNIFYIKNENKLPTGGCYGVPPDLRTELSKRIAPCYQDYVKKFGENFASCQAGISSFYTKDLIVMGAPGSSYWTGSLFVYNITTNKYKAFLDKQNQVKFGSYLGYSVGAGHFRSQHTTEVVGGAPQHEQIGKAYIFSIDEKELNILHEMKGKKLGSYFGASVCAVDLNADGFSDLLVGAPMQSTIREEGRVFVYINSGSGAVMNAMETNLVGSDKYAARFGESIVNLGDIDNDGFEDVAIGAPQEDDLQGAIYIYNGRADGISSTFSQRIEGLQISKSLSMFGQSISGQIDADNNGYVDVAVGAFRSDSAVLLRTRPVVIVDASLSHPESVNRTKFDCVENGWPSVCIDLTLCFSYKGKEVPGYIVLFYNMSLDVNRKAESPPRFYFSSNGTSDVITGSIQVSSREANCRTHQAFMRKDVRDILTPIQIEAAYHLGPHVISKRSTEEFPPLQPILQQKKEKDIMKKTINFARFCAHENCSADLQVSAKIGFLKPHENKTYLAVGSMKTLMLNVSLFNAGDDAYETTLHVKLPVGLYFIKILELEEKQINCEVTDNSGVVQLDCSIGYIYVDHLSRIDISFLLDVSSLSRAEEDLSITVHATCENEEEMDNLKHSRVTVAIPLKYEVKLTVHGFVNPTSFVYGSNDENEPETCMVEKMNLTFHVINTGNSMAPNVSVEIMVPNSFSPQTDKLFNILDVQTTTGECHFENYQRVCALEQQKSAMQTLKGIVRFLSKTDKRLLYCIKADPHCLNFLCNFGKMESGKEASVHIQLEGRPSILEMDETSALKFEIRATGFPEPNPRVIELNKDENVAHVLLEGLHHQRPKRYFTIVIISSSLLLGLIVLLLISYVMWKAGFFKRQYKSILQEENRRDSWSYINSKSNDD
Sequence of Lethal factor (Bacillus anthracis) (P15917 whole entry, looked up): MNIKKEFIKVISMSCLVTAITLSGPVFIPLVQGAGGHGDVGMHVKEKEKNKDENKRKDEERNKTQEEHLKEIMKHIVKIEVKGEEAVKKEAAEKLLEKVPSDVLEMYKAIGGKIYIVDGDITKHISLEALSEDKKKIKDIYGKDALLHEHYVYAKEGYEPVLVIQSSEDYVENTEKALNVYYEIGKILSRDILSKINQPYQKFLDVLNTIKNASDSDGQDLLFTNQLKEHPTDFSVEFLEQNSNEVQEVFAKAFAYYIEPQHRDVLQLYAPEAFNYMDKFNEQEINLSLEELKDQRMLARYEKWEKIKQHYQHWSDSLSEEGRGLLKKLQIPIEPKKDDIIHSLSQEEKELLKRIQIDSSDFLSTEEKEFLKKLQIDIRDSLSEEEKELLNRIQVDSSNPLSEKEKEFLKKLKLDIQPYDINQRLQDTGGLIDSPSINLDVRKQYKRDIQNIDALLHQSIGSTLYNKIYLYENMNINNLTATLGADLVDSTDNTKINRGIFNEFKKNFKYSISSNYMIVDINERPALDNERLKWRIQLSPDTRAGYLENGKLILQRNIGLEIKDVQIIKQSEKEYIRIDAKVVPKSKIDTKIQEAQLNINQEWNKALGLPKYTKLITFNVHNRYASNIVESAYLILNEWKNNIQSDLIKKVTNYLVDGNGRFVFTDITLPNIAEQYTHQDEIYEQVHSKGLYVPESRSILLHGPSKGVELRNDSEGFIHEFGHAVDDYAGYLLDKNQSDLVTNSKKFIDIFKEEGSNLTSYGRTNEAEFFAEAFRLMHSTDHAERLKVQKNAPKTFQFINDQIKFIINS

CN1C(=O)CN=C(c2ccc(Cl)cc2)c2cc(Cl)ccc21
62.8%: double positive events [5]
inactive: percent of DMSO control GFP [1] 99% | GFP response vs DMSO [2] 100% | percent response of DMSO control [3] 95.4% | GFP response vs DMSO [4] 103% | vesicle binding response [5] 174% | inhibition [6] 9.92% | aptamer binding inhibition [7] -1% | inhibition [8] -0.45% | response [9] 4.65% | binding (% of control) [10] 96.8% | inhibition [11] 3.6% | inhibition [12] 0.8% | inhibition [13] -3.5% | efflux inhibition (fraction of control) [14] 0.27 | inhibition [15] 7% | differentiation response [16] 1.22%

COc1ccc2c(c1)CC1(CN2C)C(=O)NC(=O)N(CCc2ccccc2)C1=O (stereo unspecified)
inactive: percent of DMSO control GFP [1] 101% | GFP response vs DMSO [2] 98.3% | percent response of DMSO control [3] 96.6% | GFP response vs DMSO [4] 88.1% | vesicle binding response [5] 263% | inhibition [6] -3.57% | aptamer binding inhibition [7] -3% | inhibition [8] -4.29% | response [9] 1.95% | binding (% of control) [10] 104% | inhibition [11] 3.8% | inhibition [12] 1.1% | inhibition [13] -1.5% | efflux inhibition (fraction of control) [14] -0.07 | inhibition [15] 27% | differentiation response [16] 27.6%
65.8%: double positive events [5]

CCN(CC)C(=O)N[C@H]1C[C@@H]2c3cccc4[nH]cc(c34)C[C@H]2N(C)C1
62.5%: double positive events [5]
inactive: percent of DMSO control GFP [1] 101% | GFP response vs DMSO [2] 107% | percent response of DMSO control [3] 101% | GFP response vs DMSO [4] 94% | vesicle binding response [5] 197% | inhibition [6] -11.9% | aptamer binding inhibition [7] -2% | inhibition [8] 28.7% | response [9] -1.97% | binding (% of control) [10] 101% | inhibition [11] -2.6% | inhibition [12] -1.3% | inhibition [13] -36% | efflux inhibition (fraction of control) [14] 0.36 | inhibition [15] -252% | differentiation response [16] 21.8%
